Most compounds without a hit are left out; they make up all but 11% or so of the library.
Pf growth 48h – inhibits P. falciparum growth in the first generation, 48 h; P. falciparum luciferase growth in erythrocytes, 48 h; Potency, µM (top dose mostly 28.7 µM), inactives show top-dose activity change, negative = inhibition, usual class: inhibitors; 310,000 tested, 5.9% active; further: on the % scale 0 is the no-effect control and ±100 the full control effect
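Parasite viability was followed by luminescence of a genomically integrated firefly luciferase. Cultures held 0.1% parasitemia at 2% hematocrit (final), incubated under 5% CO2 at 37 C.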
HCV inh – blocks hepatitis C virus. Huh7.5.1 HCVcc-Cre infection, luciferase reporter, 44 h. Potency, µM (doses to about 41.8 µM), inactives show at the top dose activity change, negative = inhibition, hits mostly inhibitors. 340,000 tested, 3.4% active; further: on the % scale 0 is the no-effect control and ±100 the full control effect
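Reporter virus HCVcc-Cre (~0.5 moi) infects cells exposed to compound; seeding density 1,000 cells/well with 4 h settling beforehand. Luminescence, 15 sec read, taken 44 h post-infection following a 15 min RT substrate incubation.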
VACV Venus inh – vaccinia inhibition (Venus reporter) | Vaccinia virus Venus reporter expression, fluorescence | Potency, µM (series often up to 36.5 µM), for inactives: at the highest dose activity change, negative = inhibition, usual class: inhibitors | 330,000 tested, 0.46% active; calls by dose curve; tested in A549 cells; further: on the % scale 0 is the no-effect control and ±100 the full control effect; nearly all actives have a fitted effect of over 30% in size
Pf growth 96h – inhibits malaria parasite growth, 96 h; AID 504834; Potency, µM (titrated, usually from 28.7 µM), without a hit: at the highest dose activity change, negative = inhibition, usual class: inhibitors; 320,000 tested, 6.9% active; P. falciparum luciferase reporter growth, 96 h; further: on the % scale 0 is the no-effect control and ±100 the full control effect
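Two parasite generations (96 h, 37 C, 5% CO2) of compound exposure in infected erythrocytes (0.05% parasitemia, 2% hematocrit). Luciferase-reporter P. falciparum; decreased luminescence indicates inhibited growth, aimed at apicoplast-acting delayed death.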
NS1 function inh – blocks influenza NS1 protein function. Potency, µM (titrated, usually from 46.1 µM), inactives show top-dose activity, positive = more growth. 270,000 tested, 0.4% active; calls by dose curve; further: actives are rising curves; nearly all actives have a fitted effect of over 50% in size
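S. cerevisiae expressing influenza A NS1, grown in glucose, washed, then diluted 1:100 into pH 6.0 -URA galactose medium with 23 nl compound. Growth recovery read as OD600; NS1-free strain serves as control.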
Vaccinia mCherry – inhibitors of vaccinia virus infection (mCherry reporter signal); Vaccinia virus mCherry reporter infection, fluorescence; Potency, µM (doses to about 36.5 µM), for inactives: top-dose activity change, negative = inhibition, hits mostly inhibitors; 310,000 tested, 0.63% active; AID 720579; calls by dose curve; tested in A549 cells; further: on the % scale 0 is the no-effect control and ±100 the full control effect; nearly all actives have a fitted effect of over 35% in size
* = called active by the depositor; i = inactive; ? = inconclusive; / = no result shown; [ ] = dose if it differs, or a comment. Unless noted, the call rests on the fitted dose curve; in most records, active means well fitted inhibition curve with a large enough effect; inconclusive means small, poorly fitted or top-dose-only effect, or another doubt; inactive means no such curve, though single readings can be large or run the other way. Potency means the concentration at half of the fitted maximal effect.

SMILES | Pf growth 48h | HCV inh | VACV Venus inh | Pf growth 96h | NS1 function inh | Vaccinia mCherry
COc1ccc(OC)c(NC2=NC3(CCCCC3)N=C(N)N2)c1 | ? | ? | -16.6% | -17.3% | 1.0% | -17.8%
C/C(=N\NC(=O)c1cccc(S(=O)(=O)N2CCOCC2)c1)c1ccc(O)cc1 | -20.5% | ? | / | 0.586µM* | / | /
O=C1CCCN1c1ccc(Br)cc1 | 26.5% | -16.4% | -14.0% | / | -0.9% | /
Cc1cc(NS(=O)(=O)c2ccc(NC(=O)c3cc(-c4cccnc4)nc4ccc(Cl)cc34)cc2)no1 | 1.5% | 51.7% | / | 25.7% | 20.2% | /
COc1ccccc1-c1nnc(SCC(=O)NC2CCCCC2)o1 | 6.7% | 15.6% | ? | 34.3% | 0.1% | 11.2µM*
CCOC(=O)CN(C(=O)CSc1nnc2c(n1)[nH]c1c(C)cc(C)cc12)c1ccccc1 | / | / | / | ? | -2.9% | /
COc1ccc(OC)c(NC(=O)CCc2nnc3ccc(N4CCC(C)CC4)nn23)c1 | ? | -13.1% | -1.0% | 34.3% | -12.7% | -14.3%
CCOc1ccc(CN2CCNC(=O)C2CC(=O)NCc2csc(C)n2)cc1 (configuration not stated) | -3.4% | / | -11.4% | 3.29µM* | 15.9% | -9.4%
O=Cc1cc2c3c(c1)CCCN3CCC2 | / | / | -8.2% | / | / | -14.9%
CCc1nc(SCc2ccc(C(=O)OC)o2)c2c(=O)n(C)c(=O)n(C)c2n1 | 8.28µM* | ? | -11.7% | 2.62µM* | -20.9% | i
CCc1cc(SC#N)cc(CC)c1NC(=O)CCl | 10.4µM* | ? | -28.8% | ? | ? | -25.1%
N#CC1=C(S)N=C(N)C(c2nc(-c3ccccc3)cs2)C12CCCC2 (configuration not stated) | ? | -10.7% | -7.6% | / | 21.9% | -29.5%
O=C(C1CC2C=CC1C2)N1CCN(c2ccccc2)CC1 (configuration not stated) | 38.2% | 20.0% | -6.4% | 3.5% | / | i
CCOc1cc(C(=S)N2CCOCC2)ccc1OS(=O)(=O)c1ccccc1[N+](=O)[O-] | ? | -4.4% | ? | 5.86µM* | 34.2% | ?
CN(C)c1cccc(C(=O)Nc2cc(C(F)(F)F)ccc2-n2cnc3ccccc32)c1 | 11.7µM* | -3.6% | -10.0% | ? | 13.3% | i
CC1=CC(C)(C)N(S(=O)(=O)c2ccc(C)cc2)c2ccc(C)cc21 | / | 25.5% | ? | 10.4µM* | -70.9% | -24.6%
COc1ccc(-c2ccc(C(C)=O)cc2)cc1[C@H]1[C@@H]2C=CCC[C@@]2(C)C(=O)N1Cc1ccccc1 | ? | -4.3% | ? | ? | 3.3% | -21.9%
CC1(C)Cc2c(sc(NC(=O)COc3ccc(Cl)cc3Cl)c2C(N)=O)C(C)(C)N1 | 10.4µM* | 1.1% | -4.5% | ? | 0.0% | i
CCc1nc(SCC(=O)N2CCc3cc(OC)c(OC)cc3C2)c(C#N)cc1C | / | ? | -3.2% | / | / | /
Cc1cccc(C(=O)OC(C)C(=O)Nc2ccc(S(=O)(=O)Nc3ncccn3)cc2)c1C (configuration not stated) | -1.9% | 0.5% | / | 2.9% | / | /
N#CC1=C(O)CCCn2c1nc1ccccc1c2=O | ? | 14.8% | -7.2% | -11.6%[5.75 µM] | 1.3% | -0.1%
O=C1C=C(c2ccc(-c3ccccc3)cc2)C[C@@H](c2ccc(Cl)cc2)C1 | ? | 20.3% | -27.9% | 20.7% | / | ?
Cc1ccc(Oc2nc3ccccn3c(=O)c2/C=C(\C#N)C(=O)Nc2c(C)n(C)n(-c3ccccc3)c2=O)c(C)c1 | -29.6% | 10.2% | -14.3% | ? | -4.8% | i
CC1(C)CC(C(CCN(Cc2ccccc2)C(=O)c2ccco2)c2ccc(F)cc2)CCO1 (configuration not stated) | 11.7µM* | ? | ? | 1.47µM* | -0.2% | ?
CC1CCN(CC(O)COCCC23CC4CC(CC(C4)C2)C3)CC1 (configuration not stated) | / | 35.5µM* | -27.8% | ? | -6.8% | ?
SMILES | Pf growth 48h | HCV inh | VACV Venus inh | Pf growth 96h | NS1 function inh | Vaccinia mCherry
COCCN(C(=S)Nc1ccc(OC)cc1)C1CCN(C(C)=O)CC1 | -17.2% | 3.8% | -4.7% | 1.2% | 6.0% | -12.3%
Oc1cccnc1CN1CCCCC1 | / | 30.8% | -8.2% | / | -1.7% | -13.2%
O=C(CC1Sc2ccccc2NC1=O)NNc1ccc(Cl)cc1Cl (configuration not stated) | / | -3.2% | ? | / | / | 4.47µM*
C#CCOCCOCCOCCNc1nc(N2CCOCC2)nc(N2CCN(C(=O)[C@H](C)n3cc(CCCN=C(N)N)nn3)CC2)n1 | 19.2% | ? | -10.9% | -23.1% | -26.3% | i
Cc1ccccc1NC(=O)N1C2CCCC1CC(NC(=O)C1CC1)C2 (configuration not stated) | -0.2% | 6.5% | / | 9.28µM* | -11.6% | /
CCN(CC)CCC[C@H](C)Nc1ccnc2cc(Cl)ccc12 | 0.0478µM* | / | / | 0.0426µM* | / | /
COc1cc(C(=O)N2CCN(S(=O)(=O)c3cccs3)CC2)cc(OC)c1C | ? | -1.3% | / | ? | -0.4% | /
Cc1ccccc1NC(=O)c1ccccc1-c1ccccc1 | -20.9% | -5.5% | 5.7% | ? | -20.5% | -1.6%
O=C(CN1CCCCC1)NNc1nc(-c2ccccc2)c2cc(Cl)ccc2n1 | ? | ? | -8.4% | -19.2% | -2.0% | -16.9%
CCOC(=O)N1C2C=CC(C2)N1C(=O)OCC | / | 21.3% | -5.0% | / | / | -13.6%
CC(C)c1ccc(C2c3[nH]c4ccccc4c3C[C@H]3C(=O)N(c4ccccc4C(=O)N4CCC[C@@H]4C(=O)O)C(=O)N23)cc1 (some centres not stated) | 9.28µM* | 0.8% | 0.1% | 8.28µM* | 11.1% | 1.1%
N=c1sccn1CC(=O)Nc1cccc(S(=O)(=O)N2CCCCCC2)c1 | -14.7% | 10µM* | / | ? | / | /
COc1ccccc1Cn1c(=S)[nH]c2cc(C(=O)N3CCCC3)ccc2c1=O | ? | -5.6% | / | ? | 13.5% | /
COc1cccc(NC(=O)N2C3CCCC2CC(NC(=O)C2CC2)C3)c1 (configuration not stated) | -21.4% | 10.8% | -0.4% | 1.47µM* | 16.2% | -5.1%
O=S(=O)(c1ccc(F)c(F)c1F)N1CCN(C(=S)NC2CC3CCC2C3)CC1 (configuration not stated) | ? | -27.8% | / | ? | 3.9% | /
CCCC(c1nnnn1CS(=O)(=O)c1ccc(C)cc1)N1CCN(c2ccc(F)cc2)CC1 (configuration not stated) | 16.5µM* | 15.3% | -14.3% | ? | -84.6% | i
COC(=O)CCCc1nc2ccccc2s1 | -19.2% | 15.7% | -11.5% | 110.8% | 4.0% | -18.1%
CC(=O)c1sc(NC(=O)c2ccccc2F)nc1-c1ccccc1 | i | -15.5% | -13.0% | 138.8% | / | i
C=C1C(=O)[C@]23C[C@H]1CC[C@H]2[C@]1(C)[C@@H](OC(C)=O)CC[C@@](C)(C(=O)O)[C@H]1C[C@@H]3OC(C)=O | / | / | 0.7% | / | / | i
